The values that follow come from PubChem BioAssay.

Each structure is given as a SMILES string. Activity calls are given as the source filed them.

One experiment has as its target Albumin (Bos taurus) (UniProt P02769). Kind of experiment: bovine serum albumin binders on microarray, profiling panel, artefact control for SMM control protein annotation, biochemical, small-molecule microarray, Alexa647 label, 635/667 nm fluorescence (AID 1118).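 Further: score merges 667 nm emission intensity and signal-to-noise per printed compound spot.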 The note with it: BSA-A647 binding, fluorescence 635 nm, higher = more signal.
Experiment [1] can be described thus: small-molecule microarray binders of probe aXIP, primary screen, biochemical, NeuroSMM set, 635/667 nm fluorescence (AID 1119).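 Further: probe is the protein aXip251-270 applied at 1 µg/mL to compound-printed slides; binding of probe to printed compounds measured as 667 nm fluorescence plus signal to noise.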 Conditions: higher = more signal, called active from +8 up or from −8 down.
Experiment [2] in a line: small-molecule binders of probe aNOTCH3, primary screen, biochemical, small-molecule microarray, 635/667 nm fluorescence (AID 1120).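 Further: probe is a biotin-tagged antibody raised against NOTCH3 rather than NOTCH3 protein; score merges spot fluorescence near 667 nm with spot signal to noise.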 Conditions: higher = more signal.
Experiment [3] in a line: small-molecule binders of probe aNOTCH2, primary screen, biochemical, small-molecule microarray, 635/667 nm fluorescence (AID 1121).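 Further: score merges feature fluorescence read at 667 nm with its signal to noise.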 The note with it: higher = more signal.
Experiment [4] has as its target Carbonic anhydrase 2 (Homo sapiens) (UniProt P00918). Kind of experiment: CAII small-molecule binders, profiling panel, biochemical, small-molecule microarray, Alexa647-labelled CAII (AID 1122). The note with it: CAII-A647 binding fluorescence, higher = more signal.
A short description of experiment [5]: COS7 lysate on small-molecule microarray, probe aHis, 635 nm (AID 1123).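 Further: z-score combines 667nm fluorescence intensity with signal-to-noise per printed compound spot.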 Conditions: COS7 cell lysate, fluorescence, higher = more signal.
Experiment [6] is described as follows: compound binding in COS7 lysate, probe aLAP1, primary screen, cell lysate, small-molecule microarray (AID 1124).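 Further: lysate comes from COS7 cells expressing LAP1 and is applied at 0.3 µg/mL; score merges spot fluorescence near 667 nm with signal-to-noise over triplicate slides.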 The note with it: probe aLAP1, fluorescence, higher = more signal.
The next experiment relates to Sam68 (KHDRBS1). Kind of experiment: Sam68 small-molecule binders, primary screen, biochemical, small-molecule microarray, 635 nm fluorescence (AID 1125).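 Further: score merges 667 nm channel intensity with signal to noise over triplicate slides.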 The note with it: small-molecule microarray binding, higher = more signal.
Experiment [7] concerns Chordin-like protein 2 (CHRDL2). Kind of experiment: CHRDL2 small-molecule binders, primary screen, biochemical, small-molecule microarray, 635 nm fluorescence (AID 1126).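 Further: printed compound slides probed with Chrdl2 protein at 4 µg/mL for 1 h at 4 C; score merges 667 nm emission intensity with signal to noise over three replicate slides.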 Conditions: small-molecule microarray binding, fluorescence 635 nm; higher = more signal.
The target in experiment [8] is Concanavalin-A (Canavalia ensiformis) (UniProt P02866). Kind of experiment: ConA small-molecule binders, primary screen, artefact control for SMM control protein annotation, biochemical, small-molecule microarray, Alexa647 label, 635 nm (AID 1127).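 Further: z combines 667 nm emission intensity with signal-to-noise across three replicate slides.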 The note with it: ConA-A647 binding fluorescence, higher = more signal.
Experiment [9] in a line: anti-His antibody binders, primary screen, artefact control for SMM control protein annotation, biochemical, small-molecule microarray, 635 nm fluorescence (AID 1128).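 Further: score merges feature fluorescence with signal-to-noise for each printed compound spot.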 Conditions: anti-His Alexa647 antibody binding, higher = more signal.
Experiment [10] has as its system Human papillomavirus type 1a E7 protein (residues 1-88). Kind of experiment: HPV1a E7 small-molecule binders, primary screen, biochemical, small-molecule microarray, residues 1-88, 635 nm (AID 1129). The note with it: small-molecule microarray binding, fluorescence 635 nm; higher = more signal.
Experiment [11] concerns the target Focal adhesion kinase 1 (Homo sapiens) (UniProt Q05397). The experiment is described as follows: small-molecule microarray binders of FAK, primary screen, biochemical, 635/667 nm fluorescence, BSA, DTT (AID 1130).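 Further: composite of spot emission at 667 nm and signal to noise over triplicate slides.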 The note with it: PTK2 binding, 635 nm fluorescence, higher = more signal.
In experiment [12] the test system is Fibrinogen (Alexa647-labelled). The experiment is described as follows: fibrinogen binders on compound microarrays, profiling panel, artefact control for SMM control-protein annotation, biochemical, small-molecule microarray, 635/667 nm fluorescence (AID 1131).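 Further: z-score merges 667 nm fluorescence with per-spot signal-to-noise over triplicate slides.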 Conditions: fibrinogen-A647 binding fluorescence, higher = more signal.
Experiment [13] has as its target Follistatin (Homo sapiens) (UniProt P19883). Kind of experiment: follistatin binders on small-molecule microarrays, primary screen, biochemical, small-molecule microarray, 635/667 nm fluorescence (AID 1132). The note with it: FST binding, 635 nm fluorescence, higher = more signal.
Experiment [14] deals with Fibroblast growth factor 2 (Homo sapiens) (UniProt P09038). Kind of experiment: FGF2 binders on small-molecule microarrays, primary screen, biochemical, small-molecule microarray, 635/667 nm fluorescence (AID 1133). The note with it: small-molecule microarray binding, FGF2, fluorescence 635/667; higher = more signal.
Experiment [15] can be described thus: mitochondrial membrane potential change in A549 cells, profiling panel, cell-based, JC-1 fluorescence, basal, 24 h, 100 nL (AID 1138).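 Further: A549 lung adenocarcinoma cells under basal conditions with no added stimulus; test concentration not given here.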 Conditions: higher = more signal.
A further experiment relates to Lefty1. Kind of experiment: Lefty1 binders on small-molecule microarrays, primary screen, biochemical, small-molecule microarray, 635/667 nm fluorescence (AID 1139). Conditions: small-molecule microarray binding, fluorescence 635/667; higher = more signal.
Experiment [16] relates to wheat germ agglutinin (Triticum aestivum), Alexa647-labelled. Kind of experiment: wheat germ agglutinin binders on compound microarrays, profiling panel, artefact control for SMM control-protein annotation, biochemical, small-molecule microarray, 635/667 nm fluorescence (AID 1140).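 Further: score merges 667 nm feature emission with signal to noise over triplicate slides.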 Conditions: WGA-A647 binding, 635 nm fluorescence, higher = more signal.
Experiment [17] concerns the target Luciferin 4-monooxygenase (Photinus pyralis) (UniProt P08659). Kind of experiment: firefly luciferase enzyme inhibitors, primary screen, biochemical, luminescence, purified enzyme, 2006 set (AID 1141).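 Further: cell-free assay with purified firefly luciferase at 100 ng per well in PBS; test concentration not given here.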 Conditions: SteadyGlo luminescence, 30 min, higher = more signal, called active from +8 up or from −8 down.

Fibroblast growth factor 2 (Homo sapiens), sequence (P09038 whole entry, looked up): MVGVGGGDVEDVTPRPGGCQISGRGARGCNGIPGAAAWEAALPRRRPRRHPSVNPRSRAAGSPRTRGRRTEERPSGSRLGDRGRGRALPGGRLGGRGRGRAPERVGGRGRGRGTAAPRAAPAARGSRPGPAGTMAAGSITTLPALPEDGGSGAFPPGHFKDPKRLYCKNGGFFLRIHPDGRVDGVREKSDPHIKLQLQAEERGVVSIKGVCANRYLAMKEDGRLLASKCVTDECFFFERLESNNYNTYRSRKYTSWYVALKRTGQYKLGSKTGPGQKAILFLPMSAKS
Focal adhesion kinase 1 (Homo sapiens), sequence (Q05397 whole entry, looked up): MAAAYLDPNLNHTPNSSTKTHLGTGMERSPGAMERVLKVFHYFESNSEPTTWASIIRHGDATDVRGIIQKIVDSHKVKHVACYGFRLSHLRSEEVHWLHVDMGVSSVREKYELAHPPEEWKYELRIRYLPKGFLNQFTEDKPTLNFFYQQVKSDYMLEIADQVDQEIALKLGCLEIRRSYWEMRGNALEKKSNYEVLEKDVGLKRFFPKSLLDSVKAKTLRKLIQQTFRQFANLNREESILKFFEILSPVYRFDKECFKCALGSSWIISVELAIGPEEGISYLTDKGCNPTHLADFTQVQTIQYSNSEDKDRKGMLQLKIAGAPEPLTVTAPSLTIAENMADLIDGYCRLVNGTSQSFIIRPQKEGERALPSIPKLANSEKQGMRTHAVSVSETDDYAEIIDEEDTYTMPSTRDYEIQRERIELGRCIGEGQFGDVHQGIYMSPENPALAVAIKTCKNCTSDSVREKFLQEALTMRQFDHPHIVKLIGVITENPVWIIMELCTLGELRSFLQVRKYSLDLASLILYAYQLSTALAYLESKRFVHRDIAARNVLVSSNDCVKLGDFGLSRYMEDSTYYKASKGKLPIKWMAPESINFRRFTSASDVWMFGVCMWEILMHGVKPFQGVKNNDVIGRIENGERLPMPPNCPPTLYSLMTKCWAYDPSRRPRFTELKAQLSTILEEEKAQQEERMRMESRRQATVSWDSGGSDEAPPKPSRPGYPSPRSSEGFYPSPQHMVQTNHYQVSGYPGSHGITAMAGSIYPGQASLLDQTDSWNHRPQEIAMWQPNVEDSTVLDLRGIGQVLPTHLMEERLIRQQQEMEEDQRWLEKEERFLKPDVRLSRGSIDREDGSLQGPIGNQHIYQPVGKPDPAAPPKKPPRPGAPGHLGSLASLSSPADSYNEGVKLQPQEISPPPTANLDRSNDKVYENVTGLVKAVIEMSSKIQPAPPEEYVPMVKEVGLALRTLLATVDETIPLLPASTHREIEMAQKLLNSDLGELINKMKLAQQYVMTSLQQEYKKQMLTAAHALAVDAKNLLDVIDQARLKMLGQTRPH
Follistatin (Homo sapiens), sequence (P19883 whole entry, looked up): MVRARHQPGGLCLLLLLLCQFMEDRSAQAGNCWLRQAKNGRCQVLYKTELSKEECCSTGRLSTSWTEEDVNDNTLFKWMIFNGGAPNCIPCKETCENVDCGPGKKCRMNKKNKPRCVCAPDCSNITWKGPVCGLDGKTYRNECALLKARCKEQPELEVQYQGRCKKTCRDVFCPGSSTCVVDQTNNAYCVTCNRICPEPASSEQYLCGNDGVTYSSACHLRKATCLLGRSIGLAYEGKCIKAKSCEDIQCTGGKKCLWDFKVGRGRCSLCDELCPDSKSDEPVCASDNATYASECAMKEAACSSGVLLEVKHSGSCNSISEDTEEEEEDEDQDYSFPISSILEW
Concanavalin-A (Canavalia ensiformis), sequence (P02866 whole entry, looked up): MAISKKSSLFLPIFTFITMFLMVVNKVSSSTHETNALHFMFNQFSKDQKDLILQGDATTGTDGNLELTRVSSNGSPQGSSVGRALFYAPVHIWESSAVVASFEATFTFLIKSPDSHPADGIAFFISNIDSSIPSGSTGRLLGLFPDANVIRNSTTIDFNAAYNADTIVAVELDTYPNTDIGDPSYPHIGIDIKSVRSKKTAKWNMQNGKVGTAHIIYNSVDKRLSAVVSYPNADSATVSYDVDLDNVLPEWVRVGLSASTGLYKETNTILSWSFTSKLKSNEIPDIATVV
Luciferin 4-monooxygenase (Photinus pyralis), sequence (P08659 whole entry, looked up): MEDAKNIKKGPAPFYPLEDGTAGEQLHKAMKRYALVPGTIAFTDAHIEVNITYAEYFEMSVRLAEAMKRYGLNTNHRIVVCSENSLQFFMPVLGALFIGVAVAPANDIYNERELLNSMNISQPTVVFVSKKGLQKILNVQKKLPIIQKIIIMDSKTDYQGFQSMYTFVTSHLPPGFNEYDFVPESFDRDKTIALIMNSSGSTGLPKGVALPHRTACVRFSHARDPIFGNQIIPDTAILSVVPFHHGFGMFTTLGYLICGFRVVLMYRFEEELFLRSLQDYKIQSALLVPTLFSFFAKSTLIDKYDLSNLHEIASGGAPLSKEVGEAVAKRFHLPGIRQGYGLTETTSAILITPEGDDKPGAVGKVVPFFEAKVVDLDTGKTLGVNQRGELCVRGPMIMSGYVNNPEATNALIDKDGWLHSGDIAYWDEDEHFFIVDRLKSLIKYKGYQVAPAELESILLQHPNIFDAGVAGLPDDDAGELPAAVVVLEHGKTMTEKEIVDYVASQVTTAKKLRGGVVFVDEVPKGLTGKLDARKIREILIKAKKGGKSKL
Albumin (Bos taurus), sequence (P02769 whole entry, looked up): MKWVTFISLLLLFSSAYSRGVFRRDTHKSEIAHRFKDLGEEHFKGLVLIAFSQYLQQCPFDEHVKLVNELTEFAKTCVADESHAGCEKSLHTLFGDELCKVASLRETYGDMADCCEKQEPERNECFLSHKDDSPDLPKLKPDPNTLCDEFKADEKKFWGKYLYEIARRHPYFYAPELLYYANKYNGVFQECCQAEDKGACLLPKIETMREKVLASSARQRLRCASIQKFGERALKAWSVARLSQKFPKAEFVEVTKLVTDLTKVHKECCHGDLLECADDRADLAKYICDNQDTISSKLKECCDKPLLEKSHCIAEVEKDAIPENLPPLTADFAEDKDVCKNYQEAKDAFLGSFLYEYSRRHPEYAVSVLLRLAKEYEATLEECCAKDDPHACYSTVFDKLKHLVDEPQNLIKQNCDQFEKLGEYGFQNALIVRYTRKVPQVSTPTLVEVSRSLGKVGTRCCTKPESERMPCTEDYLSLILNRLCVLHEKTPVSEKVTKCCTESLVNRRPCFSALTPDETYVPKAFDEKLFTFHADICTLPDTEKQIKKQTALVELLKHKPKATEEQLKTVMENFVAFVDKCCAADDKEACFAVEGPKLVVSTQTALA

In the case of `O=C/C=C/c1ccc(/C=C/c2ccccc2)cc1`, the composite z-score with Albumin (Bos taurus) is -0.435; in experiment [2], -0.25; in experiment [3] it was -0.175; in experiment [4], -0.147; in experiment [5] it was -0.792; in experiment [6], 0.103. Further, the composite z-score in the experiment on Sam68 (KHDRBS1) was -1.22; in experiment [7], 0.95; in experiment [8] it was -0.342; in experiment [9], 1.52; in experiment [10] it was -0.483; in experiment [11] it was -0.313. Moreover, the composite z-score was -1.86 in [12]; 0.828 in experiment [13]; 0.168 in experiment [14]; -0.134 in the experiment with Lefty1; 0.633 in [16]. In [1], the composite Z-score is -0.738 (inactive). Further, the results for the z-score in experiment [15] and in experiment [17] were 1.39 and -3.83 (inactive), respectively.
With `CO[C@H]1COC(=O)[C@@H](C)COC(=O)[C@H](Cc2ccccc2)NC(=O)CC=C[C@H]1C`, the composite z-score with Albumin (Bos taurus) was -0.73; in [2], -0.208; in experiment [3], -0.223; in experiment [4], -0.315; in experiment [5] it was -0.557; in experiment [6], -0.399. The composite z-score in the experiment with Sam68 (KHDRBS1) was 0.294; in experiment [7], 1.48; in experiment [8], -0.268; in experiment [9], -1.35; in [10], -0.0007; in experiment [11] it was -0.62. Moreover, the composite z-score in experiment [12] is 0.177; in [13], 0.932; in experiment [14], 0.771; with Lefty1, 1.27; in experiment [16], -0.457. In [1], the composite Z-score was 0.0953 (inactive). Further, the z-score was 1.04 in [15] and -0.897 (inactive) in experiment [17].
Consider `C=CCC1=C[C@H]2[C@H]([C@@H]3C=C[C@]2(CC=C)C(=O)[C@]32CO2)[C@@]2(CO2)C1=O`, for which the composite z-score is -0.44 with Albumin (Bos taurus); 0.519 in experiment [2]; 0.082 in [3]; -0.262 in experiment [4]; 0.104 in experiment [5]; -0.0222 in experiment [6]. Further, the composite z-score in the experiment with Sam68 (KHDRBS1) is -0.56; in [7] it was 1.54; in experiment [8], -1; in experiment [9] it was -0.131; in [10], -1.2; in [11], -0.263. Moreover, the composite z-score is -0.571 in [12]; 1.45 in experiment [13]; 1.45 in [14]; 1.58 in the experiment with Lefty1; -0.0818 in [16]. Further, in [1], the composite Z-score is 0.528 (inactive). The z-score in experiment [15] was 1.84; in experiment [17] it was -1.01 (inactive).
For the compound `C=CCc1cccc([C@H]2N[C@H](C(=O)O)CC[C@@H]2C)c1`, the composite z-score with Albumin (Bos taurus) was -0.595; in experiment [2], -0.122; in experiment [3], -0.157; in [4], 0.0666; in experiment [5], -0.31; in experiment [6], -0.27. For the same compound, the composite z-score in the experiment on Sam68 (KHDRBS1) is 0.538; in experiment [7], 0.843; in experiment [8] it was 0.0607; in experiment [9] it was 0.7; in experiment [10], 0.297; in [11], 1.34. The composite z-score in [12] was 0.172; in [13], 0.648; in experiment [14] it was 0.972; in the experiment with Lefty1, 0.825; in [16], -0.173. Moreover, the composite Z-score in [1] is -0.149 (inactive). For the same compound, the z-score in [15] was 0.809; in [17] it was -0.42 (inactive).
As for `CO[C@@H]1COC(=O)[C@H](C)NC(=O)CC=C[C@@H](C)[C@H](OC)COC(=O)[C@H](C)NC(=O)CC=C[C@H]1C`, the composite z-score is -0.406 with Albumin (Bos taurus); -0.226 in experiment [2]; -0.124 in experiment [3]; -0.305 in experiment [4]; -0.466 in experiment [5]; 0.0381 in experiment [6]. For the same compound, the composite z-score came out at 0.315 in the experiment with Sam68 (KHDRBS1); 1.16 in experiment [7]; 0.44 in [8]; 0.284 in experiment [9]; 0.207 in experiment [10]; 0.0533 in experiment [11]. Moreover, the composite z-score amounted to 0.38 in [12]; 0.614 in [13]; 0.989 in experiment [14]; 0.59 in the experiment on Lefty1; 0.222 in [16]. In experiment [1], the composite Z-score is 0.137 (inactive). Also, the z-score in [15] is 1.64; in experiment [17], -1.57 (inactive).
For `O=C1O[C@@H](c2ccccc2)[C@@H](c2ccccc2)N2[C@@H](c3ccc(O)cc3)[C@]3(C(=O)Nc4ccccc43)[C@@H](C(=O)N3CCN(c4ncccn4)CC3)[C@H]12`, the composite z-score in the experiment with Albumin (Bos taurus) is 0.689; in experiment [2], -0.122; in [3], -0.154; in [4] it was 0.686; in experiment [5], 0.456; in [6], 0.613. Moreover, the composite z-score in the experiment with Sam68 (KHDRBS1) is 0.528; in [7] it was -0.571; in experiment [8], 0.474; in experiment [9], 0.265; in [10], 1.19; in experiment [11] it was 0.225. The composite z-score was 0.179 in experiment [12]; 0.169 in [13]; -0.0433 in experiment [14]; -0.173 in the experiment with Lefty1; -0.387 in [16]. Further, the composite Z-score in experiment [1] is 5.4 (inactive). Besides, the z-score in [15] is 0.948; in experiment [17] it was -1.51 (inactive).
`C=CCC(OC(C)=O)[C@@H]1[C@@H](N(Cc2ccc(-c3cccc(C(F)(F)F)c3)o2)C(=O)Cc2ccc(F)cc2)c2cc(OCCCO)ccc2N1C(=O)c1ccc(-c2ccccc2)cc1` (stereo not given in full): the composite z-score is -0.701 in the experiment with Albumin (Bos taurus); -0.0996 in experiment [2]; -0.154 in experiment [3]; -0.215 in experiment [4]; -0.197 in [5]; 0.0045 in experiment [6]. Moreover, the composite z-score in the experiment with Sam68 (KHDRBS1) is -0.443; in experiment [7], -0.294; in experiment [8], -1.04; in [9], -0.656; in experiment [10] it was -0.922; in experiment [11], -0.131. Further, the composite z-score in experiment [12] was -0.531; in experiment [13] it was 0.16; in experiment [14], -0.246; in the experiment with Lefty1, -0.173; in [16] it was 0.294. For the same compound, in experiment [1], the composite Z-score was -0.014 (inactive). Further, the z-score in [15] was 1.74; in experiment [17], -0.306 (inactive).
Take `O=C(NCc1ccccc1)[C@@]1(Cc2ccccc2)COC(c2ccc(OCCCO)cc2)=N1`: the composite z-score with Albumin (Bos taurus) was 0.48; in experiment [2], 0.0539; in experiment [3], -0.0063; in experiment [4], 0.504; in experiment [5], 1.71; in [6] it was 0.144. Moreover, the composite z-score was 0.682 in the experiment on Sam68 (KHDRBS1); -0.594 in experiment [7]; 0.865 in experiment [8]; 2.46 in experiment [9]; 1.17 in [10]; 0.773 in [11]. Besides, the composite z-score in experiment [12] was 0.838; in experiment [13], 0.0985; in experiment [14] it was -0.238; in the experiment with Lefty1 it was -0.554; in [16], 0.449. In addition, the composite Z-score in experiment [1] was -0.179 (inactive). The z-score was -1.56 in experiment [15] and -0.603 (inactive) in [17].
